The text below walks through data of PubChem BioAssay.

Calls of active or inactive are those of the source.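 How the source made its calls: active means compounds whose cell count with miR-34 switched on is under 0.7 times the count with it off; inactive means the rest.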

One assay can be described thus: sensitizers of A549 cells to miR-34 induction, primary screen, imaging, A549 dox-inducible miR-34, nuclei and caspase counts (AID 1347080). Further: test concentration not given here. Particulars: A549 miR-34 inducible, Hoechst nuclei count, 48 h; stronger effect = lower value; cell number ratio, induced over uninduced.
Turning to `CCNC(=O)Nc1ccc(-c2nc3c(c(N4CCOCC4C)n2)CCN(C2COC2)C3)cc1` (centres undefined), the fold change is 0.905 (inactive). On the same count and under the same terms, the result for `CC1(C)S[C@H]2C(NC(=O)C(N)c3ccc(O)cc3)C(=O)N2C1C(=O)O` (some centres undefined) reads 1.01 (inactive); that for `CC(C)c1onc(-c2c(Cl)cccc2Cl)c1COc1ccc(C=Cc2cccc(C(=O)O)c2)c(Cl)c1`, 0.901 (inactive).

The same assay, now with this note: A549 miR-34 inducible, Hoechst nuclei count, 48 h; measured here: relative caspase fold change +Dox/-Dox.
Consider `CC(=O)OCC(=O)[C@]12N=C(C)O[C@@H]1C[C@H]1[C@@H]3CCC4=CC(=O)C=C[C@]4(C)[C@@H]3C(O)C[C@@]12C` (some centres undefined), for which the fold change was 1.27. Same read-out and setting: then `O=C(C=Cc1ccc(O)c(O)c1)c1ccc(O)cc1O`, with 0.45. For `CC(C)=CCC[C@](C)(OC1OC(COC2OCC(O)C(O)C2O)C(O)C(O)C1O)C1CC[C@]2(C)[C@@H]1C(O)C[C@H]1[C@@]3(C)CCC(OC4OC(CO)C(O)C(O)C4O)C(C)(C)[C@@H]3CC[C@]12C` (some centres undefined), the fold change turned out to be 0.422. The same measure, in the same setting: then `COc1c(C)c2c(c(O)c1CC=C(C)CCC(=O)OCCN1CCOCC1)C(=O)OC2`, with 1.06; and `CC(=Cc1ccc(C(=O)O)cc1)c1ccc2c(c1)C(C)(C)CCC2(C)C`, with 0.781. Still for that read-out and setting: then `Cc1ccc(C2OC(CO)C(O)C(O)C2O)cc1Cc1ccc(-c2ccc(F)cc2)s1` (centres undefined), with 0.772; and `CNCc1cc(-c2ccccc2F)n(S(=O)(=O)c2cccnc2)c1`, with 0.437. The same measure, in the same setting: then `OCC(CO)NC1C[C@@](O)(CO)C(O)C(O)C1O` (some centres undefined), with 1.1; and `COc1cc(C=CC(=O)N2CCN(CC(=O)N3CCCC3)CC2)cc(OC)c1OC`, with 0.412. With `O=C(O)C1=CC(O)C(O)C(O)C1` (centres undefined), the fold change came out at 0.723.

Regarding `Cc1ccc(C(=O)NCCCCCC(=O)Nc2ccccc2N)cc1`, the fold change is 0.44.
